Assay results: the supplement of paper PMC10849652
About 7,900 targets were measured; listed, in parts, are those with a hit and a random draw of the rest. About 0.6% of all pairs of compound and target were hits. Unmarked numbers belong to inactive results.

Columns and labels:
Experiment in all cases: log2 fold change, soluble protein after heating vs DMSO (PISA); higher = thermal stabilisation; K562 cells, 10 uM, 30 min; active = over 0.2 and 3.5 SD of the protein, either way, in both replicates (recomputed)
[1] = compound: C#Cc1cccc(Nc2ncnc3cc(OCCOC)c(OCCOC)cc23)c1 [erlotinib]
Method in brief: (§1)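 Soluble protein was defined as the supernatant after 21,000xg for 90 min. It came from K562 cells at 2×10^6 cells/mL given 10 μM compound for 30 min, heated in aliquots for 3 min across 48°C-58°C, pooled, and extracted in PBS with 0.5% NP-40 at 4°C, and was quantified by TMTpro 16plex LC-MS/MS with equalised channel sums. Thermal stability against control samples, from duplicates, is reported as log2 fold change.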

[2] = compound: C/C(=N\NC(=O)C1=CC(=CC=C1)S(=O)(=O)N2CCOCC2)/C3=C(C=CC(=C3)Cl)O
Method in brief: as §1

[3] = compound: C1=CC(=C(C=C1Cl)C2=NC3=NC=CN=C3C(=N2)NC4=CC=NC=C4)F
Method in brief: as §1

[4] = compound: C1=CC(=CC=C1C2=NC3=C(N2)C=C(C=C3)C(=O)N)OC4=CC=C(C=C4)Cl
Method in brief: as §1

[5] = compound: C1=CC2=C(C=CC(=C2)/C=C\3/C(=O)NC(=NCC4=CC=CS4)S3)N=C1
Method in brief: as §1

[6] = compound: C1=CC2=NC=CN=C2C=C1/C=C/3\C(=O)NC(=O)S3
Method in brief: as §1

[7] = compound: C1=CC=C(C=C1)C2=NC(=C(N2)C3=CC=NC=C3)C4=CC(=C(C=C4)Cl)O
Method in brief: as §1

[8] = compound: C1=CC=C2C(=C1)C3=NNC4=CC=CC(=C43)C2=O
Method in brief: as §1

[9] = compound: C1CCN(C1)C(=O)NC2=CC=CC(=C2)NC3=NC=C(C(=N3)NCCC4=CN=CN4)Br
Method in brief: as §1

[10] = compound: C1CN(CCC1(CC2=CC=C(C=C2)Cl)N)C3=NC=NC4=C3C=CN4
Method in brief: as §1

[11] = compound: C1COCCN1CCN2C3=CC=CC=C3N=C2NC(=O)C4=CC(=CC=C4)[N+](=O)[O-] [IRAK-1-4 Inhibitor I]
Method in brief: as §1

[12] = compound: C=CC(=O)N1CCC[C@@H](n2nc(-c3ccc(Oc4ccccc4)cc3)c3c(N)ncnc32)C1 [ibrutinib]
Method in brief: as §1

[13] = compound: CC(=O)c1cnc2ccc(-c3cc(Cl)c(O)c(Cl)c3)nc2c1N[C@H]1CC[C@H](CN(C)C)CC1
Method in brief: as §1

[14] = compound: CC(C)(C)Cn1c(N)nc2ccc(-c3[nH]c(C(C)(C)C)nc3-c3ccc(F)cc3)nc21 [ralimetinib]
Method in brief: as §1

[15] = compound: CC(C)(O)CC(=O)NCCn1ccc2ncnc(Nc3ccc(Oc4cccc(C(F)(F)F)c4)c(Cl)c3)c21
Method in brief: as §1

[16] = compound: CC(C)C1=C2N=C(C=C(N2N=C1)NCC3=CC=CC=C3)NCCCCCCN
Method in brief: as §1

[17] = compound: CC(C)C[C@@H](C=O)NC(=O)[C@H](CC(C)C)NC(=O)[C@H](CC(C)C)NC(=O)OCc1ccccc1
Method in brief: as §1

[18] = compound: CC(C)N(C[C@H]1O[C@@H](n2cnc3c(N)ncnc32)[C@H](O)[C@@H]1O)[C@H]1C[C@@H](CCc2nc3cc(C(C)(C)C)ccc3[nH]2)C1 [pinometostat]
Method in brief: as §1

[19] = compound: CC1=C(C(CC(=O)N1)C2=CC=C(C=C2)C(F)(F)F)C(=O)NC3=C(C=C4C(=C3)C=NN4)F
Method in brief: as §1

[20] = compound: CC1=C(C2=C(C=C1)C(=O)C3=CC=CC=C3N2CCCN)C
Method in brief: as §1

Sequence of UniProt Q08334 (Q08334 whole entry, looked up): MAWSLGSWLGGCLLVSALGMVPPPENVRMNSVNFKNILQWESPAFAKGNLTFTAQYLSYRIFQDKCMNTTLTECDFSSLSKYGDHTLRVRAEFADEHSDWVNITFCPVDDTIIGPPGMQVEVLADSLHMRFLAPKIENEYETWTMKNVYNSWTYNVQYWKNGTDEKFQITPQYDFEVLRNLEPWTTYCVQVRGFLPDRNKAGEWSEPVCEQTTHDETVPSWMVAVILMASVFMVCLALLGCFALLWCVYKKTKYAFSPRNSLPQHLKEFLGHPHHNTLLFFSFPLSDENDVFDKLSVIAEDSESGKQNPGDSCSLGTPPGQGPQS
Sequence of UniProt Q9UIQ6 (Q9UIQ6 whole entry, looked up): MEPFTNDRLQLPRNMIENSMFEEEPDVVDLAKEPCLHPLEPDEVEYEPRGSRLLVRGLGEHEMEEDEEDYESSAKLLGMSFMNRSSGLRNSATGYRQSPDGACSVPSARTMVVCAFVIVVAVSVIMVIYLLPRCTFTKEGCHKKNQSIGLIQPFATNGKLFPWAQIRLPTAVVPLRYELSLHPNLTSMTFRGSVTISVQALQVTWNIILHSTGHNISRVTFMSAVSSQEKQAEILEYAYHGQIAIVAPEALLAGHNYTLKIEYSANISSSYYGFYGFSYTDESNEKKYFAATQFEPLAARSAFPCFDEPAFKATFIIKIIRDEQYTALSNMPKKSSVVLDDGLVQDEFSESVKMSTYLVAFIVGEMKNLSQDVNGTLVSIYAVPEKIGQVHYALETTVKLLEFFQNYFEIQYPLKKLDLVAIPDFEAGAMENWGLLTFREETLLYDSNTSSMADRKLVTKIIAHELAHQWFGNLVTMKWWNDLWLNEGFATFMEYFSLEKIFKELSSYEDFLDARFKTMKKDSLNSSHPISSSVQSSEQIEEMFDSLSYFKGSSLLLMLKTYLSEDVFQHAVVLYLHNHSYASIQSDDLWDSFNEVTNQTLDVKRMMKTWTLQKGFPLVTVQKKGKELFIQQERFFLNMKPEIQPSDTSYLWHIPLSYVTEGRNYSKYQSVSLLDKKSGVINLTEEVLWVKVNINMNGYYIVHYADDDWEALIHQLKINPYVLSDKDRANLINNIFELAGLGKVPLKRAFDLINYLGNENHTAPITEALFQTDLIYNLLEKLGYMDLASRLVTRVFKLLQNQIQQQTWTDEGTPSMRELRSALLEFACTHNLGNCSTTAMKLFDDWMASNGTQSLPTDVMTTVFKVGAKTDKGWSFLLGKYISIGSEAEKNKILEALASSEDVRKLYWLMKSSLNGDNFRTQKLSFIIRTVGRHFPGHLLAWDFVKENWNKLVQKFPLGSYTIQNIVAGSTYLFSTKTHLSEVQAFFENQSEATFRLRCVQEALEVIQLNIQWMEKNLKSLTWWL
Sequence of UniProt Q9Y2X0 (Q9Y2X0 whole entry, looked up): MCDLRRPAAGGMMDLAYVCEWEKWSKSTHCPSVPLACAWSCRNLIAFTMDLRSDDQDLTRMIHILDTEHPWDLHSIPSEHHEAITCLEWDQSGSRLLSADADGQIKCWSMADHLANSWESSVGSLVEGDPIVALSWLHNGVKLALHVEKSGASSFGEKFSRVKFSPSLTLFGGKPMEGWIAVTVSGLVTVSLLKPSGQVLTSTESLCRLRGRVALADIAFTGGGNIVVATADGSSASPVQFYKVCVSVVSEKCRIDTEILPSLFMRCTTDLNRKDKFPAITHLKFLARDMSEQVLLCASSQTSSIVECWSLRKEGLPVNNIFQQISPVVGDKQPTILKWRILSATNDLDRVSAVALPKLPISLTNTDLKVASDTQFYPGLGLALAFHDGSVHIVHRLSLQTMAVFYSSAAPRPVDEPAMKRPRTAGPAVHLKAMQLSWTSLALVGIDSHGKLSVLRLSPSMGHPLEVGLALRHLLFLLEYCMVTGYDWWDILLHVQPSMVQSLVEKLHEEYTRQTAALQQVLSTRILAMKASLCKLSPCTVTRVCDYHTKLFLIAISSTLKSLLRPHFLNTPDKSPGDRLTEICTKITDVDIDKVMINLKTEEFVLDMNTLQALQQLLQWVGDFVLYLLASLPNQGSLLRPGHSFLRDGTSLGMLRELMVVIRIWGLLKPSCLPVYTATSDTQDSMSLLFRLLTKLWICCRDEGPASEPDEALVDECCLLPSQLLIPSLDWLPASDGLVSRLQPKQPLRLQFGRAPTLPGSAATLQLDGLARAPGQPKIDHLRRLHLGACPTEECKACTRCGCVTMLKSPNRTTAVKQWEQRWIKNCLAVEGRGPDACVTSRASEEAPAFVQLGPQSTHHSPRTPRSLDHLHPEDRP
Sequence of UniProt Q96PC5 (Q96PC5 whole entry, looked up): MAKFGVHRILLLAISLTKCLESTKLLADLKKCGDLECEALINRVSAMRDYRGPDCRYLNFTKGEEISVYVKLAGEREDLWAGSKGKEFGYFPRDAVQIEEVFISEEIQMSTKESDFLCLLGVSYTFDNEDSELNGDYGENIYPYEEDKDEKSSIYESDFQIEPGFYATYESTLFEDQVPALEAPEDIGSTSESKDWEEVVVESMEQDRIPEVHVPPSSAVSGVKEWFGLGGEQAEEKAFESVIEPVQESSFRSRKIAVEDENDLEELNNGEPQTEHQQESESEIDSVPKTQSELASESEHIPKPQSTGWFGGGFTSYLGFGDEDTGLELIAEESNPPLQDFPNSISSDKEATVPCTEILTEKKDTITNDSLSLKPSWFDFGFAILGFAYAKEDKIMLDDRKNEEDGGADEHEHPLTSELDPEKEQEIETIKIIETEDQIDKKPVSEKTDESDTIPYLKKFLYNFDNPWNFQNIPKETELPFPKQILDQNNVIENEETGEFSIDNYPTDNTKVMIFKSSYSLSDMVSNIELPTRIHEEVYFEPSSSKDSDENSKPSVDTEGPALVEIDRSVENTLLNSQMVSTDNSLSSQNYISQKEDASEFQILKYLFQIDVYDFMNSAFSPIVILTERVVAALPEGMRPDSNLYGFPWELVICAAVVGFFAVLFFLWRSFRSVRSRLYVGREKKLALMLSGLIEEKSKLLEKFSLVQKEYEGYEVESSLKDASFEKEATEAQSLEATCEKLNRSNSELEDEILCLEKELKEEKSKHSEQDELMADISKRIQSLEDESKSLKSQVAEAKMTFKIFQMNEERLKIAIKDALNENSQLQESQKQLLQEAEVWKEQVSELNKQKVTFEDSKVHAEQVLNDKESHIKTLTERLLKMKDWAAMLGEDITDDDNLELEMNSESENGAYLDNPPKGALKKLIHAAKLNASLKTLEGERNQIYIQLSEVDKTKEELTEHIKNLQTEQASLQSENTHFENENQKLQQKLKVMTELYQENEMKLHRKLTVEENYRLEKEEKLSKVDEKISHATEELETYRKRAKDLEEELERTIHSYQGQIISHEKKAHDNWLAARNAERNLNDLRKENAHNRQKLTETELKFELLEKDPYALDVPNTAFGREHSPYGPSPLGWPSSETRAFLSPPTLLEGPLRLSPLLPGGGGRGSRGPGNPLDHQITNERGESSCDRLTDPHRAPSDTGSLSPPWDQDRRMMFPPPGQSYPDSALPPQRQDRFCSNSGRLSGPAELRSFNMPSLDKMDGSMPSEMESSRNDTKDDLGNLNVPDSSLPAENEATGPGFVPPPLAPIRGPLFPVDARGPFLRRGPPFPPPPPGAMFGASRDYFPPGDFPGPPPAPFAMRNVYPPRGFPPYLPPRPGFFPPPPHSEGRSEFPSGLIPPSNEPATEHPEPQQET
Sequence of UniProt P07948 (P07948 whole entry, looked up): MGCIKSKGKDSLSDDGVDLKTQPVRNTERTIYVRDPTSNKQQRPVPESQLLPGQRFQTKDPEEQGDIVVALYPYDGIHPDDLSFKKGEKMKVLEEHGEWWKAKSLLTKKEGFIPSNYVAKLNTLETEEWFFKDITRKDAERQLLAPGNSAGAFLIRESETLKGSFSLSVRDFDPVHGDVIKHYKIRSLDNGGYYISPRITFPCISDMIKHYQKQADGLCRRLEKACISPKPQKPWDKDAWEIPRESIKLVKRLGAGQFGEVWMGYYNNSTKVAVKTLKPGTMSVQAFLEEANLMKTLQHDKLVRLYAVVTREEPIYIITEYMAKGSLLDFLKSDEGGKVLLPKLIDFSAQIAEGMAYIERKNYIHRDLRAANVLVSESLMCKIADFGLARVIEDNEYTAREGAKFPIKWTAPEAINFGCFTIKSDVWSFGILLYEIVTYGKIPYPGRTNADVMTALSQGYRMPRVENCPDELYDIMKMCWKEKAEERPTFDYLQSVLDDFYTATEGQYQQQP
Sequence of UniProt Q32MZ4 (Q32MZ4 whole entry, looked up): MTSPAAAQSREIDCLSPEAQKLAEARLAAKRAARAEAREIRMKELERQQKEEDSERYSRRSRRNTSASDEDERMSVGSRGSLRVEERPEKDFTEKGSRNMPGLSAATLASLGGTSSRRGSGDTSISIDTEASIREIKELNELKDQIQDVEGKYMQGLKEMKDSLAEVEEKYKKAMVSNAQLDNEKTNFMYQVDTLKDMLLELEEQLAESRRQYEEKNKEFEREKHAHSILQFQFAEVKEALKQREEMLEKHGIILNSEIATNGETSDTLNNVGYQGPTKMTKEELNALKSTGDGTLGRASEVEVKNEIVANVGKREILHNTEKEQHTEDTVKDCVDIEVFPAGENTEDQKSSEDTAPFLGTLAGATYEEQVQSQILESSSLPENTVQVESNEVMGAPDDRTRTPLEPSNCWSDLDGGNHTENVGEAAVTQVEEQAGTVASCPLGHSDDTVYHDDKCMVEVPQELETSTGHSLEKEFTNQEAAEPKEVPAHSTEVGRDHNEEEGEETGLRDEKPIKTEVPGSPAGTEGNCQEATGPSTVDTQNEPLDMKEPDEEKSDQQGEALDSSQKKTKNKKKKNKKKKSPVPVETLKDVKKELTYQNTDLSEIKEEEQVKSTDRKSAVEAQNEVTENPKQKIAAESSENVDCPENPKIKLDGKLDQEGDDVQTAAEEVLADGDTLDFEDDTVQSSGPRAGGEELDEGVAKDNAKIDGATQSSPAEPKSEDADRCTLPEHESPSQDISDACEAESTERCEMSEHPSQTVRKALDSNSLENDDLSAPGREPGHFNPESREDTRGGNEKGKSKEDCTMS

Target	log2 fold change [1]	log2 fold change [2]	log2 fold change [3]	log2 fold change [4]	log2 fold change [5]	log2 fold change [6]	log2 fold change [7]	log2 fold change [8]	log2 fold change [9]	log2 fold change [10]	log2 fold change [11]	log2 fold change [12]	log2 fold change [13]	log2 fold change [14]	log2 fold change [15]	log2 fold change [16]	log2 fold change [17]	log2 fold change [18]	log2 fold change [19]	log2 fold change [20]
MEAK7 (UniProt Q6P9B6)	0.015	-0.005	0.023	0.054	0.069	0.014	-0.062	0.092	-0.042	-0.017	0.015	-0.041	-0.093	0.078	-0.018	-0.2	0.079	0.037	-0.004	0.033
IGFBP2 (UniProt P18065)	-0.074	-0.023	-0.146	0.3	0.054	0.03	0.09	-0.209	0.065	0.039	0.196	0.09	0.166	-0.115	-0.063	-0.137	0.008	-0.192	0.254	-0.159
MED16 (UniProt Q9Y2X0)	-0.019	-0.085	0.065	-0.038	0.038	0.051	-0.067	-0.155	0.034	-0.046	0	0.003	-0.358 (active)	0.033	-0.029	-0.008	0.064	0.112	-0.019	0.17
LNPEP (UniProt Q9UIQ6)	-0.005	-0.002	0.046	0.016	0.019	0.034	0.067	-0.008	-0.01	0.042	0.015	0.021	-0.021	0.005	-0.02	0.014	0	-0.018	0.001	0.016
MFSD1 isoform 6 (UniProt Q9H3U5)	-0.011	0.011	0.006	0.029	-0.002	-0.009	0.018	0.014	0.059	0.084		0.017	0.025	-0.172	0.055	-0.427 (active)	0.043		0.017	0.08
MAST4 (UniProt O15021)	-0.016	0.101	0.082	0.054	0.032	0.048	-0.086	-0.02	-0.007	-0.094	-0.025	-0.138	-0.089	-0.479 (active)	-0.091	-0.085	0.002	-0.057	-0.027	0.268
LAMP2 isoform 2 (UniProt P13473)	-0.072	0.02	0.041	0.082	-0.022	0.088		-0.007	0.018	0.049	0.127	-0.007	0.012		0.115	-0.713 (active)		-0.026	0.03	-0.078
LPIN3 isoform 2 (UniProt Q9BQK8)	0.053	0.062	0.038	-0.045	0.108	0.022	-0.048	0.022	0.002	-0.014		-0.041	-0.164	-0.024	-0.14	0.027	0.073		-0.019	0.099
KLHL18 (UniProt O94889)	-0.011	0	0.12	0.022	0.031	-0.02	-0.042	-0.085	-0.042	-0.026		0.082	0.104	0.055	0.006	-0.117	-0.111		0.026	0.088
IL10RB (UniProt Q08334)	0.05	-0.089	-0.106	0.053	0	-0.03		0.029	0.037	0.075	0.027	0.079	0.09		-0.09	0.063		0.04	-0.055	-0.089
MED8 isoform 2 (UniProt Q96G25)	0.017	-0.19	-0.056	0.035	-0.031	0.152	-0.153	-0.196			-0.051	0.038	-0.216	-0.013	-0.081	0.05	0.06	-0.043	0.016	
MIA2 (UniProt Q96PC5)	0.01	0.044	0.04	-0.044	-0.033	0.035	0.021	-0.092	0.003	0.041	-0.036	0.008	-0.059	-0.003	0.03	-0.155	0.035	0.043	0.077	0.032
LRRFIP1 isoform 4 (UniProt Q32MZ4)	-0.122	-1.2 (active)	-0.121	-0.006	-0.045			0.072			-0.06		0.163		-0.019	0.031		-0.019		
MAGED1 isoform 2 (UniProt Q9Y5V3)	0.024	0.044	-0.311	-0.059	-0.064			-0.012					0.03		-0.136	0			0.019	
LEPROT (UniProt O15243)	0.06	0.034	0.081	0.088	0.119			-0.058	-0.011	0.001			-0.037		0.142	-0.777 (active)				0.092
LYN isoform 2 (UniProt P07948)	-0.387	0.117	-0.234	-0.152	0.146			-0.163			0.04		-0.246		0.002	-0.078		0.147	-0.113	
MAP2K2 (UniProt P36507)	0.021	-0.005	0.05	-0.001	0.054	-0.005	-0.058	-0.029	-0.003	0.016	0.045	0.012	-0.496 (active)	0.105	-0.065	-0.02	0.056	0.003	0.011	-0.001
LMBR1 isoform 3 (UniProt Q8WVP7)	0.148	-0.016	-0.034	0.071	-0.046	0.081	-0.14	-0.013	0.037	0.15	-0.013	-0.006	-0.054	-0.02	-0.037	-0.453	-0.004	0.012		-0.244
